Screening data: PubChem, Broad Institute
NOMO-1 viab: NOMO-1 AML cell viability reduction, primary screen, STK33 inhibitor project, CellTiter-Glo luminescence | NOMO-1 AML viability, 72 h | inhibition, % (no concentration beside the values) | 37,000 compounds, 7.5% hits | AID 2330, 2010; in the data active = inhibition above about 80%
Shh pathway inh: Hedgehog pathway signaling inhibitors, primary screen, luminescence, Shh-LIGHT2 cells, Gli-luciferase; Shh-LIGHT2 Gli-luciferase reporter, 30 h; inhibition, % (no concentration beside the values); 22,000 compounds, 2.1% hits;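 active = mean inhibition across valid replicates above about 65%, limit read from the data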;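 also: pathway switched on by Shh-conditioned medium diluted 1 in 25 in low serum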
MITF inhib: inhibitors of MITF, primary screen, MITF inhibitor project, cell-based, luminescence. TRPM1 promoter luciferase, 24 h. inhibition, % (test concentration not listed). 37,000 compounds, 0.28% hits. AID 2240, 2010; in the data active = inhibition above about 85%;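 also: human melanocyte line stably carrying TRPM1 promoter luciferase reporter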
PD-1 reverse act: activators reversing PD-1 mediated T-cell inhibition, primary screen, luminescence, primary human CD4 T cells, PD-L1 beads; CellTiter-Glo 96 h; activation, % (test concentration not listed); 29,000 tested, under 10 active; AID 2316, 2010; call rule not given here
Of the large screens only hits and unclear results are named; the others gave an inactive call. A selection: hits, their analogues and other compounds. The true share with any hit is near 8.1%.

CC(=O)O[C@@H]1C[C@@H](C)[C@](O)(CCC2=CC(=O)OC2)[C@@]2(C)CCCC(C)(C)C12 (stereo partly specified)	NOMO-1 viab 104
Cc1cc(=O)[nH]c(SC(C)C(=O)Nc2cccc3ccccc23)n1 (stereo unspecified)	none (no result: Shh pathway inh)
C=C(C)C(=O)O[C@H]1[C@H]2C(=C)C(=O)O[C@@H]2C[C@@H](C)/C=C/C(=O)[C@](C)(O)[C@@H]1OC(C)=O	NOMO-1 viab 118, MITF inhib 90
C[C@@H]1CN([C@@H](C)CO)C(=O)c2cc(NS(=O)(=O)c3ccccc3)ccc2O[C@@H]1CN(C)Cc1ccc(C(F)(F)F)cc1	none
CC(=O)OC[C@]12[C@H](OC(C)=O)[C@H](OC(C)=O)[C@@H]3[C@@H](OC(C)=O)[C@@]14O[C@@]3(C)COC(=O)c1ncccc1CC[C@H](C)C(=O)O[C@@H]([C@H](O)[C@@H]2OC(=O)c1ccccc1)[C@]4(C)O	NOMO-1 viab 117.1
CC(C)NC(=O)Nc1cccc2c1O[C@@H](CN(C)S(=O)(=O)c1ccc(F)cc1)[C@@H](C)CN([C@@H](C)CO)C2=O	Shh pathway inh 79.7
C[C@@H]1CCCCO[C@@H](CN(C)C(=O)NC2CCCCC2)[C@@H](C)CN([C@H](C)CO)C(=O)c2cc(NC(=O)Cc3ccccc3)ccc2O1	none (no result: Shh pathway inh)
C[C@@H]1CN([C@H](C)CO)C(=O)c2cc(NS(=O)(=O)c3ccc(F)cc3)ccc2O[C@@H]1CN(C)Cc1ccc(C(F)(F)F)cc1	NOMO-1 viab 112
O=C(Oc1c(CN2CCOCC2)cc(Cl)c2cccnc12)c1ccc([N+](=O)[O-])cc1	NOMO-1 viab 138.9 (no result: Shh pathway inh)
N#CC(C#N)=C(N)/C(C#N)=C/c1cc(O)c(O)c(O)c1	Shh pathway inh 76
Cc1ccc(-c2cc(C(=O)NCc3ccccn3)no2)cc1	none (no result: Shh pathway inh)
Cc1ccccc1OC(C)C(=O)Nc1ccccc1C(N)=O (stereo unspecified)	none (no result: Shh pathway inh, PD-1 reverse act)
C[C@@H]1CN([C@@H](C)CO)C(=O)c2cc(NC(=O)Nc3ccc(F)cc3)ccc2O[C@H]1CN(C)Cc1ccc(C(F)(F)F)cc1	NOMO-1 viab 113 (no result: Shh pathway inh)
COC(=O)c1ccccc1NC(=O)CSc1nnc(-c2cccnc2)n1-c1ccccc1	none (no result: Shh pathway inh)
COc1ccc(OC)c(NC(=O)CSc2nnc(-c3cccnc3)s2)c1	NOMO-1 viab 110.2 (no result: Shh pathway inh, PD-1 reverse act)
C[C@H]1CN([C@@H](C)CO)C(=O)c2cc(NS(=O)(=O)c3ccc(F)cc3)ccc2O[C@@H]1CN(C)Cc1ccc(C(F)(F)F)cc1	none
O=C(O[C@H]1[C@H](Oc2ccccc2COC(=O)C2(O)C=CCCC2=O)O[C@H](CO)[C@@H](O)[C@@H]1O)c1ccccc1 (stereo partly specified)	NOMO-1 viab 120.6
Cc1ccc(S(=O)(=O)Nc2ccc3c(c2)C(=O)N([C@H](C)CO)C[C@H](C)[C@H](CN(C)Cc2ccncc2)OCCCC[C@@H](C)O3)cc1	none (no result: PD-1 reverse act)
O=C(Nc1sc2c(c1C(=O)NCc1ccco1)CCCC2)c1ccc([N+](=O)[O-])cc1	none (no result: Shh pathway inh)
CCCc1cc(=O)[nH]c(Nc2nc(C)c3ccc(OC)cc3n2)n1	none (no result: Shh pathway inh)
C[C@@H]1CN([C@@H](C)CO)C(=O)Cc2cc(N(C)C)ccc2O[C@@H]1CN(C)Cc1ccc(C(=O)Nc2ccccc2N)cc1	NOMO-1 viab 140 (no result: Shh pathway inh)
OC[C@H]1O[C@@H](Oc2ccc3c(c2)OC[C@H]2c4cc5c(cc4O[C@@H]32)OCO5)[C@H](O)[C@@H](O)[C@@H]1O	none
COc1ccc(S(=O)(=O)Nc2cccc3c2O[C@@H](CN(C)CC2CCCCC2)[C@@H](C)CN([C@H](C)CO)C3=O)cc1	Shh pathway inh 71
O=C1N=c2ccccc2=N/C1=N\C(=S)Nc1ccccc1	NOMO-1 viab 122
C[C@@H]1CCCCO[C@H](CN(C)C(=O)Nc2ccc(C(F)(F)F)cc2)[C@@H](C)CN([C@H](C)CO)C(=O)c2cc(NS(=O)(=O)c3ccc(Cl)cc3)ccc2O1	NOMO-1 viab 120
C[C@@H]1CN([C@H](C)CO)C(=O)Cc2cc(NS(=O)(=O)c3cccs3)ccc2O[C@@H]1CN(C)Cc1ccc2c(c1)OCO2	none
C/C=C(\C)C(=O)O[C@H]1[C@H](OC(C)=O)[C@@]2(CO)C(CC1(C)C)C1=CCC3[C@@]4(C)CC[C@H](O[C@@H]5O[C@H](C(=O)O)[C@@H](O)[C@H](O[C@@H]6O[C@H](CO)[C@H](O)[C@H](O)[C@H]6O[C@@H]6O[C@@H](C)[C@H](O)[C@@H](O)[C@H]6O)[C@H]5O[C@@H]5O[C@H](CO)[C@@H](O)[C@H](O)[C@H]5O)C(C)(C)C4CC[C@@]3(C)[C@]1(C)C[C@H]2O (stereo partly specified)	Shh pathway inh 111.2 (no result: NOMO-1 viab, MITF inhib, PD-1 reverse act)
C[C@@H]1CN([C@H](C)CO)C(=O)c2cccc(NS(=O)(=O)c3ccc(Cl)cc3)c2O[C@@H]1CN(C)C(=O)Nc1ccc(C(F)(F)F)cc1	none
C[C@@H]1CCCCO[C@@H](CN(C)S(=O)(=O)c2cccs2)[C@@H](C)CN([C@H](C)CO)C(=O)c2cc(NS(C)(=O)=O)ccc2O1	Shh pathway inh 67
C[C@H](CO)N1C[C@H](C)[C@H](CN(C)C(=O)NC2CCCCC2)Oc2c(NS(=O)(=O)c3ccc(Cl)cc3)cccc2C1=O	NOMO-1 viab 88, Shh pathway inh 100
CCC(=O)NC(c1ccco1)c1cc(Cl)c2cccnc2c1O (stereo unspecified)	NOMO-1 viab 126, Shh pathway inh 104
COc1cc(O)c(Cc2ccccc2O)c(O)c1C(=O)CCc1ccccc1	NOMO-1 viab 113.6
COc1ccc(C(=O)Nc2sc3c(c2C(=O)NC2CCS(=O)(=O)C2)CCCC3)cc1OC (stereo unspecified)	none (no result: Shh pathway inh)
C[C@H]1CN([C@@H](C)CO)C(=O)c2cccc(NS(=O)(=O)c3cccs3)c2O[C@@H]1CN(C)C(=O)Nc1ccc(F)cc1	none
O=C(Cn1cc(C(=O)c2ccccc2F)c2ccccc21)Nc1ccccc1	NOMO-1 viab 89.4 (no result: Shh pathway inh)
C[C@@H]1CN([C@H](C)CO)C(=O)c2cc(NC(=O)Nc3ccc(C(F)(F)F)cc3)ccc2O[C@@H]1CN(C)C(=O)Nc1ccccc1	NOMO-1 viab inconclusive
C[C@H](CO)N1C[C@H](C)[C@H](CN(C)Cc2ccc(C(F)(F)F)cc2)Oc2ccc(NC(=O)Nc3ccc4c(c3)OCO4)cc2CC1=O	NOMO-1 viab 104 (no result: PD-1 reverse act)
CC(C)NC(=O)Nc1cccc2c1O[C@@H](CN(C)S(=O)(=O)c1ccc(Cl)cc1)[C@@H](C)CN([C@H](C)CO)C2=O	Shh pathway inh 102.0
Cc1c(Cl)cccc1NC(=O)CC1NCCNC1=O (stereo unspecified)	none (no result: Shh pathway inh)
C[C@H]1CN([C@@H](C)CO)C(=O)c2cc(NC(=O)Nc3ccc(F)cc3)ccc2O[C@@H]1CN(C)CC1CCCCC1	none (no result: Shh pathway inh)
O=C(CCn1nc(-c2ccc(Cl)cc2)c2ccccc2c1=O)Nc1ccccc1	none (no result: Shh pathway inh)
CC1(C)CC[C@]2(C(=O)O[C@@H]3O[C@H](CO)[C@@H](O)[C@H](O)[C@H]3O)CC[C@]3(C)C(=CCC4[C@@]5(C)C[C@@H](O)[C@H](O)[C@](C)(CO)C5CC[C@]43C)C2[C@@H]1O (stereo partly specified)	NOMO-1 viab 119.8
C[C@H]1CN([C@@H](C)CO)C(=O)Cc2cc(NC(=O)Nc3cccc4ccccc34)ccc2O[C@H]1CN(C)Cc1ccc(C(F)(F)F)cc1	NOMO-1 viab 105.8
C[C@@H]1CN([C@@H](C)CO)C(=O)c2cc(NS(=O)(=O)c3ccccc3)ccc2O[C@@H]1CN(C)C(=O)Nc1ccc2c(c1)OCO2	none
COc1cccc2cc(C(=O)Nc3cccc(Cn4cccn4)c3)c(=O)oc12	none (no result: Shh pathway inh)
C[C@H]1CN([C@@H](C)CO)C(=O)Cc2cc(N(C)C)ccc2O[C@@H]1CN(C)Cc1ccc(C(=O)Nc2ccccc2N)cc1	NOMO-1 viab 140 (no result: Shh pathway inh)
C[C@@H]1CN([C@@H](C)CO)C(=O)c2cccc(NC(=O)C3CCOCC3)c2O[C@H]1CN(C)Cc1ccc(-c2ccccc2)cc1	none (no result: PD-1 reverse act)
CCC(C)C(O)C(C)(O)/C=C/C1=CC2=C(Cl)C(=O)C(C)(O)C(OC(C)=O)C2CO1 (stereo unspecified)	NOMO-1 viab 119.9
